Bioassay records (PubChem BioAssay)
Most compounds without a hit are left out; they make up all but 3.9% or so of the library.
PLK1 PBD block: blocks phosphopeptide binding to human PLK1 polo-box domain; P53350; Plk1 PBD binding of FITC phosphopeptide, fluorescence polarization; Potency, µM, hits mostly inhibitors; 360,000 compounds, 2.8% hits; AID 720504; also: series mostly up to about 57 µM; nearly all actives have a fitted effect of over 65% in size
Tb PFK inh: blocks T. brucei phosphofructokinase. 330,000 compounds, 0.17% hits. Potency, µM (titrated, usually from 57.5 µM), usual class: inhibitors. T. brucei PFK, ADP-Glo luminescence; also: nearly all actives have a fitted effect of over 60% in size
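Activity is normalized to no-enzyme wells (full inhibition) and 1.25 nM enzyme wells (no inhibition). Reaction: 0.5 mM F6P, 0.1 mM ATP, 45 min RT, ADP-Glo luminescence; concentration-response curves fitted and classed by quality.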
VDR inh: inhibitors of human vitamin D receptor | P11473 | VDR-SRC2-3 peptide fluorescence polarization, 2 h | Potency, µM, hits mostly inhibitors | 400,000 compounds, 0.93% hits | AID 504847
Target sequence (P11473 whole entry, looked up): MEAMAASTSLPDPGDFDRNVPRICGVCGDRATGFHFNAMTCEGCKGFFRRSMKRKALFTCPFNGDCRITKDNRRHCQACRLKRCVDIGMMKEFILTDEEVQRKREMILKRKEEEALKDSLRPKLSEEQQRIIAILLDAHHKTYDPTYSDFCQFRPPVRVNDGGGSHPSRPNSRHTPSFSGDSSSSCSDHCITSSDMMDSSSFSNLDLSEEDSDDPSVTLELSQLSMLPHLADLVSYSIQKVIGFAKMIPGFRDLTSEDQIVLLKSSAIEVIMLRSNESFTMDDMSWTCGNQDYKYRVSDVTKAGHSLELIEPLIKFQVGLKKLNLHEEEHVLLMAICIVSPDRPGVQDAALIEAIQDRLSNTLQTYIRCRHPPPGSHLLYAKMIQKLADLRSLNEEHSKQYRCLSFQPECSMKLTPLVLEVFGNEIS
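FP read-out; VDR + SRC2-3 coactivator peptide; 23 nl compound by pintool; 2 h RT incubation; reagents held at 4 deg C, protected from light.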
BRCA1 expr up: BRCA1 expression activation. MCF7-BRCA1-FFLuc reporter, luminescence, 48 h; response scale: scaled: vehicle 0%, 10 µM genistein 100%. Potency, µM (highest dose often 46.1 µM), hits mostly activators. 380,000 compounds, 1.1% hits. AID 624202; also: nearly all actives have a fitted effect of over 80% in size
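Luminescence from a BRCA1-driven firefly luciferase in MCF7 cells was the read-out, taken 15 min after substrate addition following 48 h compound exposure at 37 °C. Data were normalized to a 10 microM genistein control and DMSO vehicle.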
Each line names hits and unclear results; the compound was inactive in the other large screens; ! = not confirmed by another sample. Calls follow the shape of the dose curve; as a rule, active = well fitted curve in the direction sought with a large enough effect; inconclusive = small, poorly fitted or top-dose-only effect, or another doubt; inactive = no such curve, though single readings can be large; an effect the other way counts as inactive or inconclusive.

CCOC(=O)C1CCN(/C=C2/C(=O)NC(=S)N(c3ccccc3F)C2=O)CC1	none
CC(C)(N)Cc1ccc(Cl)cc1	none (no result: PLK1 PBD block, Tb PFK inh, BRCA1 expr up)
S=C(S)N1CCCC1	PLK1 PBD block inconclusive, VDR inh 20µM!
C/C(=C(/CCOC(=O)C(C)C)SS/C(CCOC(=O)C(C)C)=C(\C)N(C=O)Cc1cnc(C)nc1N)N(C=O)Cc1cnc(C)nc1N	VDR inh 16µM (no result: PLK1 PBD block, Tb PFK inh, BRCA1 expr up)
O=c1[nH]c(=O)n(-c2cccc(F)c2)c(O)c1/C=C1\C=Nc2ccccc21	PLK1 PBD block inconclusive, Tb PFK inh inconclusive
COc1ccc(C(=O)OC2C[C@H]3CC[C@@H](C2)N3C)cc1OC (some centres undefined)	none (no result: PLK1 PBD block, Tb PFK inh, BRCA1 expr up)
O=C(Cc1ccccc1)N1CCN(Cc2cccc(Br)c2)CC1	PLK1 PBD block 27µM
OCC(Br)(Br)Br	none (no result: PLK1 PBD block, Tb PFK inh, BRCA1 expr up)
CC(C)C[C@H](NC(=O)[C@H](Cc1ccccc1)NC(=O)CNC(=O)[C@H](CO)NC(=O)[C@@H](N)Cc1ccc(O)cc1)C(=O)N[C@H](C(=O)O)[C@H](C)O	none (no result: PLK1 PBD block, Tb PFK inh, BRCA1 expr up)
Cc1ccc(N2CCN(C(=O)c3cn(CC4CCCCC4)nn3)C(C)C2)cc1 (centres undefined)	BRCA1 expr up 2.5µM (no result: Tb PFK inh)
COC(=O)C1=Nc2ccccc2/C1=C\c1c(O)n(C)c(=O)n(C)c1=O	PLK1 PBD block 4.7µM, VDR inh inconclusive
C/C(O)=C(/C#N)C(=O)Nc1cc(Br)ccc1Br	none (no result: PLK1 PBD block, Tb PFK inh, BRCA1 expr up)
CCN(CCCNS(=O)(=O)c1ccc2c(c1)oc(=O)n2C)c1cccc(C)c1	PLK1 PBD block 24µM, VDR inh inconclusive
Cc1ccc2c(c1)C=CC(C#N)N2C(=O)Oc1ccccc1 (centres undefined)	PLK1 PBD block inconclusive (no result: Tb PFK inh, VDR inh)
COc1ccc(C[C@H]2NC[C@H](O)[C@@H]2OC(C)=O)cc1	VDR inh 35µM (no result: PLK1 PBD block, Tb PFK inh, BRCA1 expr up)
CCn1nc(/C=C/c2ccccc2)nc2c(=O)n(C)c(=O)nc1-2	PLK1 PBD block 24µM, VDR inh inconclusive
COc1ccccc1C=C1C(=O)NC(=S)NC1=O	PLK1 PBD block 24µM, VDR inh 45µM (no result: Tb PFK inh)
CC(C)CC1C(C#N)=C(N)Oc2c1c(=O)oc1ccccc21 (centres undefined)	PLK1 PBD block 12µM, VDR inh inconclusive
COC(=O)C(O)(c1c[nH]c2ccccc12)C(F)(F)F (centres undefined)	none
COc1ccc(C(=O)O)cc1OC	none (no result: Tb PFK inh)
O=C(O)c1ccccc1SSc1ccccc1C(=O)O	PLK1 PBD block 12µM, VDR inh inconclusive
CCCCC/C=C\C/C=C\C/C=C\CCCCC(=O)NCCO	none (no result: PLK1 PBD block, Tb PFK inh, BRCA1 expr up)
COc1cc(/C=C/C(=O)c2c(O)n(CCc3ccccc3)c(=O)[nH]c2=O)ccc1O	VDR inh 45µM
COc1ccccc1/C=C1\C(=O)NC(=S)N(c2ccccc2)C1=O	PLK1 PBD block 15µM, VDR inh 50µM
CCOc1ccc2nc(NC(=O)c3cccn(Cc4ccccc4Cl)c3=O)sc2c1	none (no result: PLK1 PBD block, Tb PFK inh)
O=C(O)c1ccc(-n2c(O)c(/C=C3\C=Nc4ccccc43)c(=O)[nH]c2=O)cc1	PLK1 PBD block 9.5µM, Tb PFK inh inconclusive
O=[N+]([O-])c1cccc(O)c1	none
Cn1c(O)c(C=NCc2cccs2)c(=O)n(C)c1=O	none
CN1CC[C@@]2(CCCN(C(=O)Oc3ccccc3)C2)C1	none (no result: PLK1 PBD block, Tb PFK inh, BRCA1 expr up)
CC(=O)NC1N=C(C)N(c2ccccc2)C1=O (centres undefined)	PLK1 PBD block 27µM, VDR inh inconclusive
COc1cc(C(c2c(C)[nH]n(-c3ccccc3)c2=O)c2c(C)[nH]n(-c3ccccc3)c2=O)cc(OC)c1OC	PLK1 PBD block 2.1µM, VDR inh inconclusive
CCC1(O)C(=O)OCc2c1cc1n(c2=O)Cc2cc3cc(O)ccc3nc2-1 (centres undefined)	PLK1 PBD block 12µM, BRCA1 expr up inconclusive (no result: Tb PFK inh)
CCCC12CN3CC(C)(CN(C1)C3c1c(C)[nH]c(=O)[nH]c1=O)C2=O (centres undefined)	none (no result: PLK1 PBD block, Tb PFK inh, BRCA1 expr up)
CC1=C(O)C(=O)C=C2C1=CC=C1[C@]2(C)CC[C@@]2(C)C3C[C@](C)(C(=O)O)CC[C@@]3(C)CC[C@@]12C (some centres undefined)	VDR inh 3.5µM (no result: PLK1 PBD block, Tb PFK inh, BRCA1 expr up)
CCOc1cc(C=C2C(=O)NC(=S)NC2=O)ccc1O	PLK1 PBD block 6µM, VDR inh inconclusive (no result: Tb PFK inh)
CCC1(C)CC(C(N)=S)CCO1 (centres undefined)	PLK1 PBD block 2.1µM, Tb PFK inh inconclusive, VDR inh 20µM
NC(=O)Cn1cc(C=C2C(=O)NC(=O)NC2=O)c2ccccc21	PLK1 PBD block inconclusive
Cn1c(O)c(/C=C2\C=Nc3ccccc32)c(=O)n(C)c1=O	none
c1ccc2sc(C3(NCC4CC4)CCCCC3)cc2c1	none (no result: PLK1 PBD block, Tb PFK inh, BRCA1 expr up)
CCOC(=O)CC(SP(=S)(OC)OC)C(=O)OCC (centres undefined)	VDR inh 28µM (no result: PLK1 PBD block, Tb PFK inh, BRCA1 expr up)
COC(=O)C(O)(c1c(C)[nH]n(-c2ccccc2)c1=O)C(F)(F)F (centres undefined)	PLK1 PBD block 24µM, VDR inh inconclusive
COC(=O)C(O)(c1ccc(NC(=S)NC(=O)c2ccc(Cl)cc2Cl)cc1)C(F)(F)F (centres undefined)	none
O=C(c1ccc(CNS(=O)(=O)c2ccccc2)cc1)N1CCC2(CC1)OCCO2	PLK1 PBD block 21µM
Cn1c(O)c(/C=C2\N=c3ccccc3=C2CCNC(=S)NC2CC2)c(=O)n(C)c1=O	PLK1 PBD block 0.95µM, VDR inh 71µM
CCc1ccc(-n2nc(C)c3c2NC(=O)CSC3c2ccc(OC)cc2OC)cc1 (centres undefined)	none (no result: PLK1 PBD block, Tb PFK inh, BRCA1 expr up)
COc1cc(CNC(=O)CCCC/C=C/C(C)C)ccc1O	Tb PFK inh inconclusive
O=C(O)C1C2c3ccccc3C(c3ccccc32)C1C(=O)Nc1ccccc1 (centres undefined)	none
CN1CC[C@@]2(CCCN(C(=O)c3ccncc3)C2)C1	none (no result: PLK1 PBD block, Tb PFK inh, BRCA1 expr up)
O=C(NC1CCCCCC1)c1ccc[nH]c1=S	VDR inh inconclusive
c1ccc2c(c1)c1cc[n+]2CCCCC[n+]2ccc(c3ccccc32)NCCCCCN1	none (no result: PLK1 PBD block, Tb PFK inh, BRCA1 expr up)
NC(=O)CSc1nc2cc(S(=O)(=O)N3CCOCC3)ccc2o1	PLK1 PBD block 12µM, VDR inh inconclusive
O=C(O)c1cc[c]([Hg][Cl])cc1	PLK1 PBD block 0.24µM, Tb PFK inh 4.3µM, VDR inh 10µM
CCc1nnc(NS(=O)(=O)c2ccc(N=Cc3c(O)n(-c4ccc(Cl)cc4)c(=O)[nH]c3=O)cc2)s1	PLK1 PBD block 27µM
CCOc1cc(/C=C(\C#N)C(=O)NCC2CCCO2)ccc1OCC(N)=O (centres undefined)	PLK1 PBD block 30µM
O=C(O)c1cc2ccccc2oc1=O	none
COC(=O)C12C/C=C\Cc3ccccc3[C@@H]1CNC2=O (some centres undefined)	none (no result: PLK1 PBD block, Tb PFK inh, BRCA1 expr up)
COc1ccc(C=C2C(=O)NC(=S)NC2=O)cc1OC	PLK1 PBD block 21µM, VDR inh 40µM (no result: Tb PFK inh)
COCCn1c(-c2ccccc2)cc(C(=O)O)c1C	PLK1 PBD block 24µM (no result: Tb PFK inh)
CCN(CC)c1ccc(/C=C/[N+](=O)[O-])cc1	VDR inh 18µM
